Measurements: PubChem BioAssay (NCI)
About 83,000 compounds went through this panel and 20% of them were active in at least one assay; those are over-represented in the sample as a whole.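 The endpoint reported here, percent growth, reads 100 for growth as untreated, 0 for no net growth and -100 for all cells dead.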 Unmarked numbers belong to inactive results. Activity calls are given as the source filed them. Rule for the calls: active = growth percent below 10; inactive = the rest.

Columns and labels:
Test in all cases: NCI-60 one-dose screen, 48 h (100 = growth as untreated, 0 = no growth, -100 = all killed)
Conditions in all cases: 10 µM unless noted
[1] = system: DU-145 prostate
[2] = system: K-562 leukemia
[3] = system: MALME-3M melanoma
[4] = system: MDA-MB-231 breast
[5] = system: RXF 393 renal
[6] = system: SF-268 CNS
[7] = system: SF-295 CNS
[8] = system: SF-539 CNS
[9] = system: UACC-257 melanoma
[10] = system: M14 melanoma

SMILES: C#CC#CC#CC#CC#CC#CC#CC#CC[C@@H]1OC[C@H](COC(=O)O[C@@H](C(=O)O[C@H]2C[C@@]3(O)[C@@H](OC(=O)c4ccccc4)[C@@H]4[C@]5(OC(C)=O)CO[C@@H]5C[C@H](O)[C@@]4(C)C(=O)[C@H](OC(C)=O)C(=C2C)C3(C)C)[C@@H](NC(=O)c2ccccc2)c2ccccc2)O1
- growth [1]: 24.4%
- growth [2]: 15.8%
- growth [3]: 43.7%
- growth [4]: 45.3%
- growth [5]: 22.7%
- growth [6]: 51.7%
- growth [7]: 25.3%
- growth [8]: 30.2%
- growth [9]: 55.7%
- growth [10]: 18.6%

SMILES: O=C(O)c1nn(-c2ccc(Cl)cc2)nc1N1CCCC1
- growth [1]: 91.3%
- growth [2]: 87.2%
- growth [3]: 90%
- growth [4]: 101%
- growth [5]: 85.4%
- growth [6]: 98.3%
- growth [7]: 90.5%
- growth [8]: 96.1%
- growth [9]: 94.7%
- growth [10]: 96.7%

SMILES: CC(=O)Cc1nsc(NC(=O)c2cc(-c3cc(Cl)ccc3Cl)oc2C)n1
- growth [1]: 110%
- growth [2]: 102%
- growth [3]: 113%
- growth [4]: 101%
- growth [5]: 103%
- growth [6]: 98.8%
- growth [7]: 99.6%
- growth [8]: 102%
- growth [9]: 93.8%
- growth [10]: 102%

SMILES: Cc1cc2nc(C(Cl)Cl)nc(-c3ccccc3)n2n1
- growth [1]: -6.97% (active)
- growth [2]: 66.4%
- growth [3]: 113%
- growth [4]: 62.7%
- growth [5]: 9.08% (active)
- growth [6]: 77.8%
- growth [7]: 55.7%
- growth [8]: 76.7%
- growth [9]: 93%
- growth [10]: 73.3%

SMILES: CC(=O)/C(Br)=C/c1ccc(Br)o1
- growth [1]: 68.5%
- growth [2]: 4.61% (active)
- growth [3]: 61.4%
- growth [4]: 95.7%
- growth [5]: -13.5% (active)
- growth [6]: 75%
- growth [7]: 73.7%
- growth [8]: 94%
- growth [9]: 102%
- growth [10]: 64.9%

SMILES: O=C(Nc1ncc(Cc2ccc(Cl)cc2)s1)C1=NCCCCN1
- growth [1]: 105%
- growth [2]: 95.4%
- growth [3]: 102%
- growth [4]: 110%
- growth [5]: 119%
- growth [6]: 103%
- growth [7]: 102%
- growth [8]: 102%
- growth [9]: 108%
- growth [10]: 104%

SMILES: CC1(C)CCC[C@]23C(=O)O[C@](O)(C(=O)C4=C[C@@](C)(/C=C/CCCc5ccc6ccc7cccc8ccc5c6c78)CC[C@@]42O)[C@@H]13
- growth [1]: -85.7% (active)
- growth [2]: 5.77% (active)
- growth [3]: -93.6% (active)
- growth [4]: -69.9% (active)
- growth [5]: -86.2% (active)
- growth [6]: -45.3% (active)
- growth [7]: -76.7% (active)
- growth [8]: -96.6% (active)
- growth [9]: -68.7% (active)
- growth [10]: -62% (active)

SMILES: O=c1oc2ccccc2cc1-c1nn(-c2ccccc2)cc1/C=N/Nc1nc(-c2ccccc2)c(N=Nc2ccccc2)s1
- growth [1]: 76.8%
- growth [2]: 21.7%
- growth [3]: 77%
- growth [4]: 68.8%
- growth [5]: 98.1%
- growth [6]: 79.3%
- growth [7]: 70.9%
- growth [8]: 88.5%
- growth [9]: 86.5%
- growth [10]: 45.4%

SMILES: CCCCCC(C)(O)C(C(=O)O)c1ccccc1 (stereo not given)
- growth [1]: 114%
- growth [2]: 121%
- growth [3]: 93.9%
- growth [4]: 102%
- growth [5]: 110%
- growth [6]: 107%
- growth [7]: 103%
- growth [8]: 95.4%
- growth [9]: 102%
- growth [10]: 96.7%

SMILES: CC(C)n1nc(-c2ccc3oc(N)nc3c2)c2c(N)ncnc21
- growth [1]: 2.37% (active)
- growth [2]: 18.3%
- growth [3]: -40.7% (active)
- growth [4]: -15.1% (active)
- growth [5]: -43.1% (active)
- growth [6]: -1.05% (active)
- growth [7]: -50.9% (active)
- growth [8]: -43.7% (active)
- growth [9]: -27.8% (active)
- growth [10]: -18.8% (active)

SMILES: CCOC(=O)/C=C1\S/C(=N\Nc2cc(=O)[nH]c3ccc(OC)cc23)N(c2ccccc2)C1=O
- growth [1]: 98.6%
- growth [2]: 86.5%
- growth [3]: 101%
- growth [4]: 107%
- growth [5]: 111%
- growth [6]: 101%
- growth [7]: 102%
- growth [8]: 97.4%
- growth [9]: 102%
- growth [10]: 99.9%

SMILES: Cc1nc2cccc(NCc3ccc(C(=O)NO)cc3)c2c(=O)n1-c1ccccc1
- growth [1]: 26.7%
- growth [2]: 18.7%
- growth [3]: 35.3%
- growth [4]: 48.2%
- growth [5]: 28.2%
- growth [6]: 54%
- growth [7]: 16%
- growth [8]: 15.1%
- growth [9]: 53.4%
- growth [10]: 32.8%

SMILES: C=CCNc1ccc2c3c(cccc13)C(=O)N(CC=C)C2=O
- growth [1]: 102%
- growth [2]: 96.7%
- growth [3]: 111%
- growth [4]: 88.9%
- growth [5]: 99.7%
- growth [6]: 96.2%
- growth [7]: 106%
- growth [8]: 93.7%
- growth [9]: 114%
- growth [10]: 108%
